Where “and” joins values, the source holds several entries; their conditions need not be identical. Equal entries are not always repeated. Unmarked numbers belong to inactive results. Results filed as inconclusive are left out. A call without a number means that no potency is given here. Calls of active or inactive are those of the source. Calls come from the whole dose curve; as a rule, active = well fitted curve in the direction sought with a large enough effect; inconclusive = small, poorly fitted or top-dose-only effect, or another doubt; inactive = no such curve, though single readings can be large; an effect the other way counts as inactive or inconclusive.
Tests used:
[1] = target: Arylsulfatase A (Homo sapiens) (UniProt P15289); assay: qHTS screen for enhancers of Arylsulfatase A (ASA1): LOPAC Validation Assay (AID 720538); note: potency is the fitted concentration of half-maximal effect
How it was run: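 SV40-transformed fibroblasts from an MLD patient (ASA-I179S) were treated with compound for 48 h at 37 C. They were then lysed with 0.5 mM pNCS substrate (final) for 14 h at room temperature and stopped with NaOH; signal read by fluorescence (Ex 525/Em 598 nm), with increase denoting enhanced activity.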

[2] = qHTS for compounds that reverse cellular toxicity of Amyloid beta (A-beta) peptide in yeast: LOPAC Validation Assay (AID 720559); conditions: Potency: rescue of growth toxicity
How it was run: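 Yeast expressing toxic A-beta grown with pinned compounds at 30 C for 48 hr. Growth measured as absorbance at 600 nm; data normalized to DMSO and to an equimolar FeCl3/clioquinol mixture as positive control.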

[3] = qHTS for Activators of Parkin Expression: LOPAC Validation Assay (NLuc Reporter) (AID 720572; note: potency is the fitted concentration of half-maximal effect)
How it was run: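 Compound effects on Parkin promoter activity were measured as NanoLuc luminescence after 24 h at 37 C. The neuronal reporter line also carried FLuc, which was read first. LOPAC compounds were tested at 7 concentrations, with normalization to DMSO (0%) and positive control (100%).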

[4] = qHTS for Activators of Parkin Expression: LOPAC Validation Assay (FLuc Reporter) (AID 720573; note: potency is the fitted concentration of half-maximal effect)
How it was run: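 Neuronal cell line stably expressing FLuc/NLuc coincidence reporter under the Parkin promoter, 1,500 cells/well, dosed 24 h after seeding in 7-point series for 24 h at 37 C. FLuc luminescence read; normalized to DMSO and positive control (100%).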

[5] = target: T1, Hexokinase-4 (Homo sapiens) + Glucokinase regulatory protein (Homo sapiens) (UniProt P35557+Q14397); assay: qHTS assay for inhibitors of recombinant human GCK-GKRP interaction: Diaphorase-coupled assay (AID 743205)
How it was run: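 Compounds pre-incubated 20 min with substrate, then 10 nM GST-GCK with 10 nM FLAG-GKRP added. GCK activity coupled via G6PDH and diaphorase to resorufin (5 mM glucose, 0.4 mM ATP, 0.15 mM NADP+, pH 7.6), read kinetically over 30 minutes at Ex 525/Em 590 nm.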

[6] = target: T1, Hexokinase-4 (Homo sapiens) + Glucokinase regulatory protein (Homo sapiens); assay: qHTS assay for inhibitors of recombinant human GCK-GKRP interaction: ADP-Glo assay (AID 743206)
How it was run: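 Pin-transferred compounds meet a 15 nM GST-GCK/15 nM FLAG-GKRP/2 uM S6P mix (dispense concentrations). ATP is then added to 0.4 mM final with 5 mM glucose, and the reaction runs 60 min at room temperature. ADP is quantified luminescently.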

[7] = target: T1, Hexokinase-4 (Homo sapiens) + Glucokinase regulatory protein (Homo sapiens); assay: qHTS assay for inhibitors of recombinant human GCK-GKRP interaction: HTRF assay (AID 743207)
How it was run: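 HTRF binding of 5 nM GST-GCK and 5 nM FLAG-GKRP with 2 uM S6P in pH 7.1 Hepes buffer (MgCl2, KCl, DTT, Tween 20, BSA). Anti-FLAG XL665 and anti-GST donor added, 60 min at room temperature; 665/615 nm read, normalized to with- and without-GCK controls.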

[8] = qHTS Assay for Identifying Gametocytocidal Compounds (AID 743244); note: potency is the fitted concentration of half-maximal effect;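 for max response: actives lower the fluorescent signal which means gametocytes are killed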; conditions: P. falciparum 3D7 stage III-V gametocytes, alamarBlue, 72 h; max response: active compounds read low
How it was run: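 Compounds are pinned into medium, gametocytes (stage III–V, 3D7, 20,000 cells/well) added, and plates held 72 h at 37 °C in 5% CO2. AlamarBlue follows for 24 h before fluorescence reading.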

T1 sequence (P35557 whole entry, looked up): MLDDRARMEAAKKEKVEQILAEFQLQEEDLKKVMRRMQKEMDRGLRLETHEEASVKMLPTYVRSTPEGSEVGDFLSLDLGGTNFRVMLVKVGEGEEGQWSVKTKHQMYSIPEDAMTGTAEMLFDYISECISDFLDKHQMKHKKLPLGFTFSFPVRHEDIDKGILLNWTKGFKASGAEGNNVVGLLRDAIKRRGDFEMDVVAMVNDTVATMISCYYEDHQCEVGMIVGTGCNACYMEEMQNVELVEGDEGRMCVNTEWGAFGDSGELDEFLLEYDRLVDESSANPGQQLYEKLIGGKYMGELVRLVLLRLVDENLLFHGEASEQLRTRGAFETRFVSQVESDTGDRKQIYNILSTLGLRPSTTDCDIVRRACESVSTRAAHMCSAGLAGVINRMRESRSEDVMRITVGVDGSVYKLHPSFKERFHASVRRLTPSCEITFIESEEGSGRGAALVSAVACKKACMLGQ
T1 sequence (Q14397 whole entry, looked up): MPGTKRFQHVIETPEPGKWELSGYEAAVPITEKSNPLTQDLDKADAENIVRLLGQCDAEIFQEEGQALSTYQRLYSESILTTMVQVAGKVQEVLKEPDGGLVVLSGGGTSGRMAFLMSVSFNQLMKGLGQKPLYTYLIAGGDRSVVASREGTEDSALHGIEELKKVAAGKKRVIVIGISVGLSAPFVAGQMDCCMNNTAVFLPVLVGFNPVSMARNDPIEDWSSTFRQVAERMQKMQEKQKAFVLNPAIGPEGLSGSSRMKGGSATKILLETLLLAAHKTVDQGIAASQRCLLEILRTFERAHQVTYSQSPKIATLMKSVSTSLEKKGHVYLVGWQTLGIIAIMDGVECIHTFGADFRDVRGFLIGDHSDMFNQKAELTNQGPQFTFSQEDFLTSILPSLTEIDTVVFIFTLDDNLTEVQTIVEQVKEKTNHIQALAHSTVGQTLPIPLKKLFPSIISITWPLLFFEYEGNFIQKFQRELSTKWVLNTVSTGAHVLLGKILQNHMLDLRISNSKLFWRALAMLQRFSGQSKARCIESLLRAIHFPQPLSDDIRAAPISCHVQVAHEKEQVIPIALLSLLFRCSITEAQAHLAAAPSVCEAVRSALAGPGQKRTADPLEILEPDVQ
Chain of Arylsulfatase A (Homo sapiens) (P15289 whole entry, looked up): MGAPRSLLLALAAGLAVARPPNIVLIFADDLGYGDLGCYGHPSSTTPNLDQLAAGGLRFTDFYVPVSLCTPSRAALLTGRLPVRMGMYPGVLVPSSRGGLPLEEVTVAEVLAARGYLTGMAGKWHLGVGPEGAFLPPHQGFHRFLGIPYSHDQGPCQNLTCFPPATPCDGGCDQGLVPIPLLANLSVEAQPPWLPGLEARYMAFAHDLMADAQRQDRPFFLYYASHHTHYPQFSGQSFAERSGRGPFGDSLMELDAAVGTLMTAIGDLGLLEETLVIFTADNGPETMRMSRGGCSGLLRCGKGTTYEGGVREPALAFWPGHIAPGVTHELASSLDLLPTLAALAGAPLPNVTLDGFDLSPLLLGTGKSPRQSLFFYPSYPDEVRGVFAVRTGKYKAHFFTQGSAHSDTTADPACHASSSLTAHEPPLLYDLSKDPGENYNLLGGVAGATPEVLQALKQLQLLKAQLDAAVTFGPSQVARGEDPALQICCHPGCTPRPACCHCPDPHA

Structure (SMILES)	Potency [1]	Potency [2]	Potency [3]	Potency [4]	outcome [5]	Potency [6]	Potency [7]	max response [8]	Potency [8]
CC(=O)/C=C1\C(=O)N(C)c2ccccc21	inactive	inactive	inactive	inactive	inactive	inactive	inactive	-11.9%	–
OC[C@H]1O[C@@H](n2cnc3c(NC4CCCCC4)ncnc32)[C@H](O)[C@@H]1O	inactive	inactive	inactive	inactive	inactive	inactive	inactive	8.7%	–
Nc1nc(Cl)nc2c1ncn2[C@@H]1O[C@H](CO)[C@@H](O)[C@H]1O	inactive	inactive	inactive	inactive	inactive	inactive	inactive	6.66%	–
CCOC(=O)C1=C(C)NC(C)=C(C(=O)OCC)C1c1c(F)c(F)c(F)c(F)c1F	inactive	inactive	4.11 µM (active)	inactive	inactive	inactive	–	17%	–
CNC(=O)[C@H]1O[C@@H](n2cnc3c(NCc4ccc(N)cc4)ncnc32)[C@H](O)[C@@H]1O	inactive	inactive	inactive	inactive	inactive	inactive	inactive	6.14%	–
CCNC(=O)[C@H]1O[C@@H](n2cnc3c(N)nc(NCCc4ccc(CCC(=O)O)cc4)nc32)[C@H](O)[C@@H]1O	inactive	inactive	inactive	inactive	inactive	inactive	inactive	-4.57%	–
CC(C)Cc1ccc([C@H](C)C(=O)O)cc1	inactive	inactive	inactive	inactive	inactive	inactive	inactive	-6.28% and 20.5%	–
CCN1/C(=C/C(C)=O)Sc2ccc(OC)cc21	inactive	inactive	inactive	inactive	inactive	inactive	inactive	22.2%	–
N#C/C(=C\c1c[nH]c2ccccc12)C(=O)c1ccc(O)c(O)c1	inactive	inactive	inactive	inactive	inactive	inactive	inactive	-1.71%	–
NCCSSCCN	inactive	inactive	inactive	inactive	inactive	inactive	inactive	3.62%	–
C=CC(N)CCC(=O)O (stereo not given)	inactive	inactive	inactive	inactive	inactive	inactive	inactive	-1.49% and -10.7%	–
O=C(O)[C@@H]1C[C@@H](C(=O)O)N1	inactive	inactive	inactive	inactive	inactive	inactive	inactive	6.85%	–
CCCCCCCCCCCCCCCCCC(=O)NCC(COP(=O)([O-])OCC[N+](C)(C)C)OCC (stereo not given)	inactive	inactive	inactive	inactive	inactive	inactive	inactive	4.32%	–
CCCC1(C)C(C#N)(C#N)C1(C#N)C#N	inactive	inactive	inactive	inactive	inactive	inactive	inactive	–	2.24 µM (active)
CC12C(=O)OC(=O)C1(C)C1CCC2O1 (stereo not given)	inactive	inactive	inactive	inactive	inactive	inactive	inactive	3.18%	–
O=c1[nH]c2cc([N+](=O)[O-])c([N+](=O)[O-])cc2[nH]c1=O	8.49 µM (active)	inactive	inactive	inactive	inactive	inactive	inactive	23.7%	–
CCCCCCCCc1ccc(-c2ccc(C(=O)O)cc2)cc1	inactive	inactive	inactive	inactive	inactive	inactive	–	11.5%	–

Structure (SMILES)	Potency [1]	Potency [2]	Potency [3]	Potency [4]	outcome [5]	Potency [6]	Potency [7]	max response [8]	Potency [8]
Cc1cc(NC(=O)Nc2ccc3c(ccn3C)c2)sn1	inactive	inactive	inactive	5.8 µM (active)	inactive	inactive	inactive	24.1%	–
Ic1ccc(N2CCN(Cc3c[nH]c4ncccc34)CC2)cc1	inactive	inactive	inactive	inactive	inactive	inactive	inactive	5.54%	–
O=C(O)CC[C@@H](C(=O)O)N1C(=O)c2ccccc2C1=O	inactive	inactive	inactive	inactive	inactive	inactive	inactive	-10.9%	–
CC(N)C(=O)OC(C)(C)Cc1ccc(Cl)cc1 (stereo not given)	inactive	inactive	inactive	inactive	inactive	inactive	inactive	11% and 11.7%	–
Cc1ccccc1CNc1ncnc2c1ncn2C1OC(CO)C(O)C1O (stereo not given)	inactive	inactive	inactive	inactive	inactive	inactive	inactive	21.1%	–
CCCCCCCCCCCCCCCC(=O)OC(CC(=O)O)C[N+](C)(C)C (stereo not given)	inactive	inactive	inactive	inactive	inactive	inactive	inactive	-5.64%	–
Cn1ncc(S(=O)(=O)Cc2ccccc2)c(Br)c1=O	inactive	inactive	inactive	inactive	inactive	inactive	–	25.3%	–
CN1CCc2cccc3c2C1Cc1ccc(O)c(O)c1-3 (stereo not given)	inactive	inactive	inactive	inactive	inactive	inactive	–	–	0.562 µM (active)
COc1cc2c(CCNC(C)=O)c[nH]c2cc1Cl	inactive	inactive	inactive	inactive	inactive	inactive	inactive	6.49%	–
Cc1nc2sccn2c(=O)c1CCN1CCC(=C(c2ccccc2)c2ccc(F)cc2)CC1	inactive	inactive	inactive	inactive	inactive	inactive	inactive	35.1%	–
Nc1nc(SCc2ccc([N+](=O)[O-])cc2)c2ncn([C@@H]3O[C@H](CO)[C@@H](O)[C@H]3O)c2n1	inactive	inactive	inactive	inactive	inactive	inactive	inactive	22.6%	–
COc1cccc(OC)c1OCCNCC1COc2ccccc2O1 (stereo not given)	inactive	inactive	inactive	inactive	inactive	inactive	inactive	16.7%	–
NC(CCCP(=O)(O)O)C(=O)O (stereo not given)	inactive	inactive	inactive	inactive	inactive	inactive	inactive	8.77%	–
CN1C2CC(OC(=O)[C@H](CO)c3ccccc3)CC1C1OC12 (stereo not given in full)	inactive	inactive	inactive	inactive	inactive	inactive	inactive	21.9%	–
COc1ccc(/C=C/C(=O)Nc2ccccc2C(=O)O)cc1OC	6.75 µM (active)	inactive	–	inactive	inactive	inactive	inactive	46% and -4.4%	–
Cc1cc(NC2CCCCC2)nc(-n2nc(C)cc2C)n1	inactive	inactive	–	inactive	inactive	inactive	inactive	–	1.18 µM (active)
COc1cccc(C(=O)NCCN2CCN(c3ccc(Cl)cc3)CC2)c1	inactive	inactive	inactive	inactive	inactive	inactive	–	13.6%	–

From PubChem BioAssay (NCATS)
